High-throughput results as filed in PubChem.
In the library only some 7.3% were active in any assay of this set; here they are far more common.
HCMV antiviral – blocks human cytomegalovirus replication; HFF cells, HCMV-luciferase reporter, 72 h; hits give low values; 410,000 compounds, 4.5% hits; activity change, negative = inhibition, % at 57.5 µM; in the data active = activity change below about -60%; inconclusive = no clear call, values can overlap the other calls; inactive = above about -39%
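Cell-based, HFFs, 1000 cells/well, 16 h 37C; cpds in DMSO + HCMV-luc, MOI 1 PFU/cell; 72 h 37C; OneGlo luminescence after 5 min RT; norm. to buffer vs Salinomycin 10uM.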
VACV Venus inh – vaccinia inhibition (Venus reporter). Vaccinia virus Venus reporter expression, fluorescence. Potency, µM (titrated, usually from 36.5 µM), for inactives: at the top dose activity change, negative = inhibition, actives largely listed as inhibitors. 330,000 compounds, 0.46% hits; calls by dose curve; tested in A549 cells; also: potency is read from the fitted curve at half-maximal effect; nearly all actives have a fitted effect of over 30% in size
FMDV antiviral – blocks foot and mouth disease virus; FMDV antiviral cell-based qHTS; Potency, µM (doses to about 57.9 µM), for the others: at the highest dose activity change, negative = inhibition, hits mostly inhibitors; 410,000 compounds, 1.2% hits; calls by dose curve; tested in HEK293T cells; also: read-out not given here; potency is read from the fitted curve at half-maximal effect; nearly all actives have a fitted effect of over 45% in size
HCV inh – inhibitors of hepatitis C virus infection. Potency, µM (doses to about 41.8 µM), for the others: at the top dose activity change, negative = inhibition, hits mostly inhibitors. Huh7.5.1 HCVcc-Cre infection, luciferase reporter, 44 h. 340,000 compounds, 3.4% hits; active = well fitted inhibition curve with a large enough effect; inconclusive = small, poorly fitted or top-dose-only effect, or another doubt; inactive = no such curve, though single readings can be large or run the other way; also: potency is read from the fitted curve at half-maximal effect
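HCVcc-Cre virus at an moi near 0.5 was added right after compound to cells cultured 4 h from seeding (1,000 cells/well). Luciferase activity was determined 44 h later, 15 min after substrate addition at RT.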
VACV mCherry inh – vaccinia inhibition (mCherry reporter). Potency, µM (top dose mostly 36.5 µM), without a hit: at the highest dose activity change, negative = inhibition, actives largely listed as inhibitors. Vaccinia virus mCherry reporter infection, fluorescence. 310,000 compounds, 0.63% hits; calls by dose curve; tested in A549 cells; also: potency is read from the fitted curve at half-maximal effect; nearly all actives have a fitted effect of over 35% in size
Active calls of the source: *; i = inactive; u = inconclusive; x = no result given; [ ] = another dose, or the depositor's remark. % is scaled to controls: 0 for no effect and ±100 for the full control effect.

SMILES	HCMV antiviral	VACV Venus inh	FMDV antiviral	HCV inh	VACV mCherry inh
Oc1c(CN2CCN(c3ccccc3)CC2)cc(Br)c2cccnc12	-70.3*	x	u	u	x
CCc1ccc(OC(C)C(=O)Nc2ccc(S(=O)(=O)Nc3nccs3)cc2)cc1 (centres undefined)	-24.1	-4.8%	23.9%	6.6%	-9.3%
COc1cccc(OC)c1C(=O)NC(=S)Nc1cccc(NC(=O)c2ccco2)c1	-61.3*	-0.8%	-27.3%	15.2%	-14.5%
Cc1ccc(OCCNc2cc(N3CCN(CCO)CC3)ccc2[N+](=O)[O-])cc1C	-15.0	u	-22.9%	10µM*	u
COc1ccccc1Oc1ccc(NC(=O)c2ccc(Cl)cc2)cc1	-24.5	x	u	2.82µM*	x
Oc1cccc(NC(=S)Nc2ccc(SC(F)F)cc2)c1	-7.4	-18.7%	-1.0%	7.5%	-15.6%
Fc1ccccc1OCCCCCN1CCCC1	-19.7	-4.3%	-8.2%	4.0%	-7.5%
Cc1nc(NCc2ccccn2)c2ccccc2n1	-84.2*	-29.6%	u	10µM*	u
C/C=C(\C)C(=O)Nc1cccc(C2=NOC3(C2)C[C@@H](C(N)=O)N(C(=O)/C(C)=C/C)C3)c1 (some centres undefined)	-67.6*	-1.7%	1.7%	5.6%	i
c1cc(Nc2cccc3nccnc23)c2nccnc2c1	1.9	-19.1%	-7.1%	-34.1%	-2.0%
Cc1ccc(C(C(=O)NCc2ccco2)N(C(=O)CNC(=O)c2cccs2)c2c(C)cc(C)cc2C)cc1 (centres undefined)	-78.4*	-7.9%	10.7%	u	-11.5%
COc1ccc(Br)cc1CN(C)CC(=O)Nc1cccc(S(=O)(=O)N2CCCC2)c1	u	-20.1%	-5.3%	8.91µM*	u
COc1ccc(NC(=O)COC(=O)c2cccn2C)cc1S(=O)(=O)N1CCCCC1	-69.1*	-12.8%	-18.4%	u	i
N#C/C(=C/c1ccc(N2CCCCC2)o1)c1cccc(F)c1	48.5	x	-13.5%	-4.7%	x
N#Cc1sc(NCc2ccccc2)nc1Cl	2.0	-8.0%	47.1%	-3.8%	-6.2%
c1ccc(CN2CCC(Nc3ncnc4sccc34)CC2)cc1	-29.3	-19.6%	-14.0%	-4.1%	-30.1%
COC(=O)C1(C(=O)OC)C2CCCCC2N(S(=O)(=O)c2ccc(C)cc2)[C@@H]1CC(C)=O (some centres undefined)	-3.7	-9.0%	0.0%	x	i
CCCNC(=O)c1cc(C2CCCN(C(=O)C3CCCCC3)C2)on1 (centres undefined)	-23.3	4.5%	-7.2%	x	7.7%
Cc1noc(C)c1CSCC(=O)NCCN1C(=O)S/C(=C\c2ccccc2F)C1=O	u	-21.9%	u	u	-10.4%
CCCCOc1ccc(CN2CCCCC2)cc1	-11.6	-3.8%	x	17.5%	-11.3%
CCOC(=O)C1(C)CCCN(C(=O)COc2ccccc2)C1 (centres undefined)	12.7	2.0%	5.5%	x	25.7%
O=C1C2C3C=CC(C3=C(c3ccccc3)c3ccccc3)C2C(=O)N1CCO (centres undefined)	-7.3	x	u	-16.4%	x
CCOc1ccc2[nH]c3c(NCC(C)C)ncnc3c2c1	x	x	-3.2%	u	x
CC[C@]12c3[nH]c4ccc(Cl)cc4c3CCN1C(=O)[C@@H](CC(=O)NCCC1=CCCCC1)C[C@@H]2C(=O)N1CCN(C(=O)c2ccco2)CC1	u	-20.5%	u	31.6µM*	-6.4%
C=C(C)CNC(=S)N/N=C(\C)c1ccc(OC)cc1	-69.9*	-22.6%	-19.9%	u	u
SMILES	HCMV antiviral	VACV Venus inh	FMDV antiviral	HCV inh	VACV mCherry inh
COCCNC(=O)c1cccc(Nc2nc(-c3ccccc3)c3cc(Cl)ccc3n2)c1	-32.9	x	u	10µM*	x
COc1ccc(S(=O)(=O)N(CC(=O)NCC2CCCO2)Cc2ccccc2)cc1C (centres undefined)	-90.2*	-5.3%	1.0%	-1.5%	-17.7%
O=C(N/N=C\c1ccc(CNS(=O)(=O)c2ccccc2)o1)C(=O)Nc1ccc(F)cc1	9.7	-29.6%	19.5%	-4.0%	i
CCOC(=O)N1CCc2c(sc(NC(=O)c3ccc(S(=O)(=O)N4CCCC4)cc3)c2C#N)C1	-2.6	u	17.8µM*	u	-28.7%
O=C(CCN1CCCC1)c1cccs1	-12.5	0.6%	17.8%	14.2%	-4.0%
Cc1ccc(N(CC(C)C)S(=O)(=O)c2nnc(NC(=O)c3cccs3)s2)cc1	14.3	-20.9%	-11.2%	x	-24.8%
COc1ccc(Nc2cc(C(=O)NCc3ccccc3)c3ccccc3n2)cc1	u	-2.5%	4.8%	x	0.0%
O=C(CCc1ccccc1)NC(=S)Nc1cccc(C(=O)O)c1	79.8	-7.6%	-23.0%	14.9%	i
C/C(=N\NC(=O)c1ccoc1C)c1ccc(Cl)s1	-33.0	x	29.5%	-11.5%	x
CCN1C/C(=C/c2ccc(N3CCOCC3)cc2)C(=O)/C(=C/c2ccc(N3CCOCC3)cc2)C1	-102.1*	55.5%	28.2µM*	u	11.2µM*
COc1cc(Nc2nccc3[nH]c(-c4cccc(C(C)C)c4)nc23)cc(OC)c1OC	-13.9	x	x	x	x
CCOc1ccc2nc(NC(=O)c3ccc(OCC4CCCO4)cc3)sc2c1 (centres undefined)	u	-11.4%	17.8µM*	3.98µM*	-4.5%
Cc1oc(-c2ccc(Cl)cc2)nc1CN1CCC(C(=O)NCCCN2CCOCC2)CC1	96.4	x	-1.7%	8.91µM*	x
